Test systems include SR leukemia; RPMI-8226 leukemia; OVCAR-8 ovarian; OVCAR-5 ovarian; OVCAR-4 ovarian; SK-OV-3 ovarian; IGROV1 ovarian; OVCAR-3 ovarian; HS 578T breast; NCI/ADR-RES ovarian.
Common to all, as to assay: NCI-60 one-dose screen, 48 h (100 = growth as untreated, 0 = no growth, -100 = all killed)
Common to all, as to settings: 10 µM unless noted

This is part of a sample that, as a whole, favours compounds with a hit. Of some 83,000 tested, about 20% had one in any assay.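 Cell lines were cultured in 96-well plates, exposed to a single compound concentration, and assessed for percent growth 48 hours later.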 Values without a mark were called inactive. Active and inactive are the calls of the source. The calls were made as follows: active = growth percent below 10; inactive = the rest.

Regarding `COc1ccc(NC(=O)c2cc(NCc3cc(O)ccc3O)ccc2O)cc1`, the growth is 39.3% with SR leukemia; 49.5% in the test on RPMI-8226 leukemia; 83.3% in the test on OVCAR-8 ovarian; 116% in the test with OVCAR-5 ovarian; 91.9% with OVCAR-4 ovarian; 86% in the test on SK-OV-3 ovarian. Also, the growth in the test on IGROV1 ovarian is 88.4%; with OVCAR-3 ovarian, 84.3%; in the test on HS 578T breast, 90.1%; in the test with NCI/ADR-RES ovarian, 101%.

In the case of `CCCCCN1C=C/C(=C\C(=O)N2CCCc3ccccc32)c2ccccc21`, the growth with SR leukemia is 61.6%; with RPMI-8226 leukemia it was 43.9%; in the test with OVCAR-8 ovarian, 89.3%; with OVCAR-5 ovarian, 99.8%; with OVCAR-4 ovarian, 75.2%; in the test on SK-OV-3 ovarian, 95%. Also, the growth in the test with IGROV1 ovarian is 77.9%; in the test with OVCAR-3 ovarian, 84.5%; with HS 578T breast it was 94.8%; with NCI/ADR-RES ovarian it was 107%.

As for `NC(=NCCCOc1ccc(F)cc1)Nc1ccc(Cl)cc1`, the growth in the test with SR leukemia was 72%; with RPMI-8226 leukemia, 85.3%; in the test on OVCAR-8 ovarian, 90.1%; with OVCAR-5 ovarian, 54.5%; with OVCAR-4 ovarian, 46%; with SK-OV-3 ovarian, 75.6%. Also, the growth was 30.9% in the test on IGROV1 ovarian, 89.6% in the test on OVCAR-3 ovarian, 81.9% with HS 578T breast and 77.3% in the test with NCI/ADR-RES ovarian.

`C/C(=N\NC(=O)CSc1nc2ccccc2c(=O)n1CCc1ccc(S(N)(=O)=O)cc1)c1ccccn1`: the growth was 22.8% in the test on SR leukemia; 30.9% in the test with RPMI-8226 leukemia; 22.8% in the test on OVCAR-8 ovarian; 39.8% in the test with OVCAR-5 ovarian; 19.5% with OVCAR-4 ovarian; 20.8% in the test with SK-OV-3 ovarian. The growth in the test on IGROV1 ovarian is 45.5%; in the test with OVCAR-3 ovarian, 12.5%; in the test on HS 578T breast, 73.7%; in the test on NCI/ADR-RES ovarian, 74.4%.

For `NC(=O)CSSCC(N)=O`, the growth with SR leukemia is 85.2%; in the test on RPMI-8226 leukemia it was 91.4%; in the test with OVCAR-8 ovarian it was 101%; in the test with OVCAR-5 ovarian, 105%; in the test with OVCAR-4 ovarian, 111%; in the test on SK-OV-3 ovarian, 109%. In addition, the growth in the test on IGROV1 ovarian is 97.8%; in the test with OVCAR-3 ovarian, 114%; with HS 578T breast, 97.6%; in the test on NCI/ADR-RES ovarian it was 105%.

Turning to `CCCCCCCCOc1ccc(/C=N/Nc2cc(C)nc3ccc(Br)cc23)cc1`, the growth in the test on SR leukemia is -14.3% (active); with RPMI-8226 leukemia, 36.6%; in the test on OVCAR-8 ovarian, 46.4%; with OVCAR-5 ovarian, 101%; with OVCAR-4 ovarian, -1.74% (active); with SK-OV-3 ovarian, 104%. Besides, the growth was 62.5% with IGROV1 ovarian, 67.1% in the test with OVCAR-3 ovarian, 64.1% in the test with HS 578T breast and 65.1% in the test on NCI/ADR-RES ovarian.

`CCOC(=O)c1cc(C(=O)c2ccc(OC)c(OC)c2)n2c1ccc1ccccc12`: the growth with SR leukemia is 86.5%; with RPMI-8226 leukemia it was 80%; in the test with OVCAR-8 ovarian, 94.7%; in the test with OVCAR-5 ovarian it was 104%; in the test with OVCAR-4 ovarian it was 91.9%; with SK-OV-3 ovarian it was 93%. Further, the growth with IGROV1 ovarian is 58.6%; in the test on OVCAR-3 ovarian, 99.6%; in the test with HS 578T breast, 93.8%; with NCI/ADR-RES ovarian, 91.5%.

With `Cn1cc(CC2CC(=O)N(c3ccccc3)C2=O)sc1=NC(=O)c1ccccc1` (stereo not given), the growth in the test on SR leukemia is 96%; with RPMI-8226 leukemia it was 105%; in the test with OVCAR-8 ovarian, 104%; with OVCAR-5 ovarian, 95.2%; in the test on OVCAR-4 ovarian, 103%; with SK-OV-3 ovarian it was 97.1%. Besides, the growth with IGROV1 ovarian is 93.1%; in the test on OVCAR-3 ovarian it was 99.2%; in the test with HS 578T breast it was 89.8%; with NCI/ADR-RES ovarian, 97.5%.

`CCc1c(Cl)nc(N)nc1Nc1ccc(C)c(C)c1`: the growth with SR leukemia is 73%; in the test with RPMI-8226 leukemia, 104%; with OVCAR-8 ovarian it was 102%; in the test with OVCAR-5 ovarian it was 110%; in the test with OVCAR-4 ovarian it was 98%; in the test with SK-OV-3 ovarian, 109%. The growth with IGROV1 ovarian was 97.4%; with OVCAR-3 ovarian it was 116%; with HS 578T breast, 97.9%; in the test with NCI/ADR-RES ovarian, 99.2%.

Take `NS(=O)(=O)c1ccc(CCN2C(=O)c3cc(Cl)c(Cl)cc3C2=O)cc1`: the growth in the test on SR leukemia is 96%; in the test on RPMI-8226 leukemia, 104%; in the test on OVCAR-8 ovarian, 106%; in the test with OVCAR-5 ovarian it was 108%; in the test on OVCAR-4 ovarian, 104%; with SK-OV-3 ovarian, 113%. The growth in the test with IGROV1 ovarian was 107%; with OVCAR-3 ovarian it was 109%; in the test with HS 578T breast it was 108%; with NCI/ADR-RES ovarian, 105%.

On to `COc1cc(/C(C)=C(\c2ccc(Cl)cc2)c2ccc(OCCN3CCCC3)cc2)ccc1F`, for which the growth with SR leukemia is -25.3% (active); with RPMI-8226 leukemia, 14.7%; in the test with OVCAR-8 ovarian, 69.1%; with OVCAR-5 ovarian, 74.8%; in the test on OVCAR-4 ovarian it was 51.8%; in the test with SK-OV-3 ovarian, 108%. Further, the growth was 40.4% in the test with IGROV1 ovarian, 63% in the test on OVCAR-3 ovarian, 70.5% in the test with HS 578T breast and 69.9% with NCI/ADR-RES ovarian.

Consider `Cc1cccc(NC(=O)Nc2ccc(-c3ccc4c(c3)NC(=O)/C4=C\c3ccc[nH]3)cc2)c1`, for which the growth in the test on SR leukemia was 23.6%; with RPMI-8226 leukemia, 91.4%; in the test with OVCAR-8 ovarian, 105%; with OVCAR-5 ovarian, 96.3%; in the test on OVCAR-4 ovarian, 73.4%; with SK-OV-3 ovarian it was 90.5%. For the same compound, the growth was 78% in the test with IGROV1 ovarian, 103% in the test with OVCAR-3 ovarian, 95.7% in the test with HS 578T breast and 93.8% in the test on NCI/ADR-RES ovarian.

For the compound `Cc1ccc(S(=O)(=O)Nn2c3c(cc(-c4nc5ccccc5s4)c2=O)CCCCCC3)cc1`, the growth was 97.8% with SR leukemia; 97.8% in the test with RPMI-8226 leukemia; 92.3% in the test on OVCAR-8 ovarian; 105% in the test with OVCAR-5 ovarian; 98.5% in the test with OVCAR-4 ovarian; 104% with SK-OV-3 ovarian. For the same compound, the growth in the test with IGROV1 ovarian is 95.3%; with OVCAR-3 ovarian, 102%; with HS 578T breast it was 91.7%; with NCI/ADR-RES ovarian, 95.8%.

Source of the values: PubChem BioAssay (NCI).
